This experiment concerns the target POU1 (OCT1 POU domain) (human, UniProt P14859 260-458). Briefly: EMSA-SELEX-seq; no BOB1; 20 mM Tris-HCl pH 7.6, 140 mM NaCl, 10% glycerol, 0.5 mM EDTA, 0.05% Triton X-100, 0.1 mg/mL BSA, 0.1 mg/mL poly(dI-dC), 5 mM DTT, room temperature, 20 min; high values mean tight binding. Conditions: protein: recombinant; dsDNA, one strand shown. The method, boiled down:
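Tagged POU-domain proteins were produced in E. coli BL21, purified under denaturing conditions and renatured before use. They were mixed at 30 ng with 300 ng of a PCR-amplified double-stranded random 35-nt library, with or without 28 ng coactivator protein, in 20 μL Tris–HCl pH 7.6 binding buffer, incubating 20 min at RT. Complexes cut from native 6% PAGE were eluted and PCR-amplified over four rounds, then sequenced by Illumina, with binding preference taken as the percentage of sequenced 8-mers matching a motif pattern.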
POU1 (OCT1 POU domain), sequence (P14859 260-458): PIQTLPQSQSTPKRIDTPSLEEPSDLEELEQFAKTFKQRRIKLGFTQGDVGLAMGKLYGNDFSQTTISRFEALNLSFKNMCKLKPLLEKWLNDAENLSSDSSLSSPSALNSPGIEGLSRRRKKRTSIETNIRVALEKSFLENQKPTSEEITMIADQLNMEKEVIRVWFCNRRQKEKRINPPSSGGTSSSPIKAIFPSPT
As for ACATAAAA, the binding signal is 0.103 % of ANNNNAAN 8-mers.

As for AAATTAAG, the binding signal was 0.303 % of ANNNNAAN 8-mers.

For the sequence ATTTGAAG, the binding signal was 0.0713 % of ANNNNAAN 8-mers.

In the case of AAACGAAC, the binding signal was 0.0328 % of ANNNNAAN 8-mers.

As to AGAGTAAG, the binding signal is 0.0305 % of ANNNNAAN 8-mers.

Regarding ATTATAAG, the binding signal is 0.121 % of ANNNNAAN 8-mers.

Consider ACCCTAAA, for which the binding signal is 0.0137 % of ANNNNAAN 8-mers.

Consider ATGAGAAA, for which the binding signal was 0.0755 % of ANNNNAAN 8-mers.

As for ACTCTAAA, the binding signal is 0.0271 % of ANNNNAAN 8-mers.

Take ACGATAAG: the binding signal was 0.0275 % of ANNNNAAN 8-mers.

For AGTAGAAT, the binding signal was 0.0717 % of ANNNNAAN 8-mers.

As for AACACAAA, the binding signal was 0.0454 % of ANNNNAAN 8-mers.

As for ATAATAAA, the binding signal was 0.194 % of ANNNNAAN 8-mers.

Regarding AAAGCAAA, the binding signal was 0.106 % of ANNNNAAN 8-mers.

As for ACACCAAA, the binding signal is 0.0149 % of ANNNNAAN 8-mers.

Turning to ACTCTAAT, the binding signal is 0.0488 % of ANNNNAAN 8-mers.

On to AGCCTAAC, for which the binding signal was 0.0153 % of ANNNNAAN 8-mers.

With AGGATAAA, the binding signal was 0.0549 % of ANNNNAAN 8-mers.

In the case of ACGTTAAC, the binding signal is 0.024 % of ANNNNAAN 8-mers.

In the case of AACGAAAG, the binding signal was 0.0313 % of ANNNNAAN 8-mers.

On to AATCCAAC, for which the binding signal was 0.0259 % of ANNNNAAN 8-mers.

Regarding AGACGAAT, the binding signal is 0.0461 % of ANNNNAAN 8-mers.

For AATTAAAA, the binding signal is 0.364 % of ANNNNAAN 8-mers.

As to ACTGTAAT, the binding signal was 0.0572 % of ANNNNAAN 8-mers.

AACCGAAG: the binding signal was 0.0172 % of ANNNNAAN 8-mers.

Regarding AAGTGAAA, the binding signal is 0.0721 % of ANNNNAAN 8-mers.

ACCCGAAA: the binding signal was 0.0172 % of ANNNNAAN 8-mers.

As for AAAGTAAG, the binding signal is 0.0641 % of ANNNNAAN 8-mers.

Regarding AGCCAAAC, the binding signal was 0.0194 % of ANNNNAAN 8-mers.

As to ACCAGAAG, the binding signal was 0.0137 % of ANNNNAAN 8-mers.

Turning to AGCAAAAG, the binding signal is 0.0442 % of ANNNNAAN 8-mers.

For AAGGCAAA, the binding signal is 0.222 % of ANNNNAAN 8-mers.

On to AAGCTAAC, for which the binding signal is 0.0137 % of ANNNNAAN 8-mers.

For AAGAGAAC, the binding signal was 0.0271 % of ANNNNAAN 8-mers.

With AGGCAAAA, the binding signal was 0.236 % of ANNNNAAN 8-mers.

With AGGAAAAT, the binding signal was 0.287 % of ANNNNAAN 8-mers.

Regarding ACTGCAAA, the binding signal is 0.0416 % of ANNNNAAN 8-mers.

Take ACAGTAAT: the binding signal is 0.0614 % of ANNNNAAN 8-mers.

Regarding AGCGTAAT, the binding signal is 0.0591 % of ANNNNAAN 8-mers.
